# Results: PubChem BioAssay
# Results filed as inconclusive are left out. Calls of active or inactive are those of the source.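 The calls were made as follows, unless noted: active = viability loss from added drug above about 55%, and viability with drug at most 40%, in both replicates (limit read from the data, passing the limit was not always enough); inconclusive = both conditions met in only one replicate; inactive = neither replicate meets both conditions.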
# Tests used:
# [1] = target: Pantothenate synthetase (Mycobacterium tuberculosis (strain ATCC 25618 / H37Rv)) (UniProt P9WIL5); assay: Coupled enzyme confirmation of inhibitors against recombinant Mtb PanC (AID 375; call rule not given here;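 also: 0% = full reaction with vehicle and 100% = no enzyme background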); conditions: coupled enzyme assay; at 10 µM, stronger effect = higher value
# [2] = HUVEC growth inhibition – cell-based, human, primary screen (AID 575;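 active = viability at or below 30% in both replicate assays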;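 also: 100% = median of untreated cell wells with 0.1% DMSO on each plate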); conditions: HUVEC proliferation, CellTiter-Glo luminescence, 72 h; at 10 µM; stronger effect = lower value
# [3] = H69AR cell proliferation blockers – human, duplicate replicates, primary screen (AID 580;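 active = viability at or under a set limit in both replicates, limit being median viability minus 3 SD, cut at about 48% in these data, passing the limit was not always enough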;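 also: 100% = mean luminescence of untreated wells and 0% = no signal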); conditions: H69AR lung tumor cells viability, ATP luminescence, 72 h; at 10 µM; stronger effect = lower value
# [4] = MRP1 drug-resistance reversers in H69AR cells – cell-based, doxorubicin co-treatment, pilot screen (AID 601); conditions: CellTiter-Glo, 72 h, at 10 µM; for differential viability (reversal): stronger effect = higher value
# [5] = yeast transport mutant growth inhibition pilot in 384-well plates, post-Golgi transport modulator project (AID 636; in the data active = inhibition above about 31%); conditions: absorbance 615 nm, about 18 h, stronger effect = higher value
# [6] = growth suppression of yeast trafficking mutant, preliminary HTS, modulators of trafficking downstream of Golgi apparatus project, 1536-format plate, OD 615 nm (AID 637; in the data active = inhibition above about 30%); conditions: yeast transport mutant growth, absorbance 615 nm, 18 h; stronger effect = higher value
# [7] = reduced viability of SK-BR-3 breast cancer cells – cell-based, 24 h, human, pilot screen (AID 572;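 active = viability at or below 10% of carrier control in both of two separate runs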;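 also: compound exposure lasted between 18 and 24 h rather than exactly 24 h; 100% = carrier-treated control wells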); conditions: SK-BR-3 viability, CellTiter-Glo luminescence, at 10 µM, stronger effect = lower value
# [8] = S. cerevisiae growth inhibition in permissive medium (OD615), pilot counter-assay for S. cerevisiae lifespan shortening project, permissive growth control (AID 705;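 active = growth inhibition above 25% in both replicates, a cutoff set 3 SD above the mean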); conditions: OD615, 24 h, at 10 µM, stronger effect = higher value
# [9] = S. cerevisiae growth inhibition in restrictive medium, OD615, pilot screen, restrictive growth control, yeast lifespan reduction project (AID 706;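 active = growth inhibition above a set limit, 3 SD over mean compound inhibition, in both replicates, cut at about 43% in these data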;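 also: modified DeaD lifespan yeast strain shifted to restrictive glucose medium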); conditions: OD615, 48 h, at 10 µM, stronger effect = higher value
# [10] = doxorubicin toxicity protection in MRP-1 cells – H69AR cells, CellTiter-Glo, duplicate, MRP-1 activator project, pilot screen (AID 807;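 active = viability increase at or above a cutoff of the median across tested compounds plus 3 SD, cut at about 8.5% in these data, passing the limit was not always enough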;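 also: compound pretreatment 18-22 h then 72 h combined with doxorubicin; 0% = doxorubicin alone and 100% = vehicle without doxorubicin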); conditions: H69AR viability with doxorubicin, CellTiter-Glo luminescence; at 10 µM; stronger effect = higher value
# [11] = viability of HCT116 without oncogenic beta-catenin – human colon tumor cells, pilot screen (AID 823;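 active = cell viability at or below a set limit in both duplicate runs, the limit being the all-compound median minus 4 SD, cut at about 23% in these data, passing the limit was not always enough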;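 also: 0% = wells killed by 20 µM Hyamine and 100% = untreated DMSO cell wells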); conditions: HCT116 beta-catenin knockout viability, CellTiter-Glo, 60 h; at 10 µM; stronger effect = lower value
# [12] = viability of PTEN-null HCT116 cells – cell-based, HCT116 clonal line, CellTiter-Glo, pilot screen (AID 824;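 active = viability at or below 27.92% in each of two runs, the all-compound median minus 4 SD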;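 also: 0% = 20 µM Hyamine control and 100% = vehicle cell control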); conditions: HCT116 PTEN-deleted viability, 60 h, at 10 µM, stronger effect = lower value
# [13] = RAM pathway blockade in budding yeast – dse1pr::URA3 reporter, 5-FOA selection, pilot screen (AID 869;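 active = inhibition over a set limit, the all-compound mean plus 3 SD, in both replicate runs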;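 also: 0% = DMSO wells with no growth and 100% = 10 µM 1-NA-PP1 with full growth; RAM network block rescues cells from 5-FOA so hits raise OD615 growth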); conditions: S. cerevisiae dse1pr::URA3 5-FOA growth, OD615, 2 d, at 10 µM, stronger effect = higher value
# [14] = H69AR cells + 2 uM doxorubicin, measured here: viability with 2 uM doxorubicin, stronger effect = lower value
# [15] = H69AR cells, compound alone cytotoxicity
# Sequence of Pantothenate synthetase (Mycobacterium tuberculosis (strain ATCC 25618 / H37Rv)) (P9WIL5 whole entry, looked up): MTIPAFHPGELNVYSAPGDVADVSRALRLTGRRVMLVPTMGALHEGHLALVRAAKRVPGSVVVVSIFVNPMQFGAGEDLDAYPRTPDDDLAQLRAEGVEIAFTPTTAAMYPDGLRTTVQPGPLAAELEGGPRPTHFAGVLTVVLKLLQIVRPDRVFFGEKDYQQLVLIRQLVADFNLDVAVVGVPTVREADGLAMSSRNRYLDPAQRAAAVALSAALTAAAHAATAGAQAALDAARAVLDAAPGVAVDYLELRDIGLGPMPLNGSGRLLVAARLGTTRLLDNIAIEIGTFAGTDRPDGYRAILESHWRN
SMILES,inhibition [1],viability [2],viability [3],differential viability (reversal) ([4]; H69AR cells + 2 uM doxorubicin),"viability [4, 14] [%]","viability [4, 15] [%]",inhibition [5],inhibition [6],viability [7],growth inhibition [8],growth inhibition [9],viability increase [10],viability [11],viability [12],inhibition [13]
O=c1[nH]c(=O)n(Cc2ccc(F)cc2)c(O)c1C=NCCCN1CCOCC1,0% (inactive),96% (inactive),95.5% (inactive),3.54% (inactive),91.9,95.5,-1.6% (inactive),-2.22% (inactive),,,,,,,
OC(CNC1CCCCC1)c1ccccc1 (stereo not drawn),7% (inactive),111% (inactive),98% (inactive),12.3% (inactive),85.7,98,-2.67% (inactive),-2.55% (inactive),104% (inactive),,,,,,
O=C(Cn1cc(C(=O)c2ccccc2)c2ccccc21)NCc1ccco1,2% (inactive),47.3% (inactive),22.6% (active),-47.2% (inactive),69.8,22.6,2.47% (inactive),6.51% (inactive),,,,,,,
C[C@H]1CCC/C=C/C2C[C@H](O)CC2[C@H](O)/C=C/C(=O)O1 (stereo partly drawn),0% (inactive),7.17% (active),,0.59% (inactive),1.34,1.93,-2.08% (inactive),0% (inactive),120% (inactive),,,,,,
CCC(C(=O)N1CCC2(CC1)OCCO2)c1ccccc1 (stereo not drawn),0% (inactive),102% (inactive),93% (inactive),13.2% (inactive),79.8,93,-6.4% (inactive),1.43% (inactive),,,,,,,
Cc1cccc(-n2c(O)c(C=NCCCN3CCOCC3)c(=O)[nH]c2=O)c1C,2% (inactive),100% (inactive),105% (inactive),14.8% (inactive),90.7,105,0.8% (inactive),-2.7% (inactive),,,,,,,
O=c1[nH]c2ccccc2n1C1CCN(CCCC(c2ccc(F)cc2)c2ccc(F)cc2)CC1,5% (inactive),2.55% (active),,-0.46% (inactive),1.62,1.16,,,,,,,,,
Cc1cccc(C2=NCC(=O)N(CC(=O)NCc3ccco3)c3sc4c(c32)CCCC4)c1,8% (inactive),,,-28.5% (inactive),84.4,55.9,-6.49% (inactive),4.6% (inactive),102% (inactive),,,,,,
CCC(=NCC1CCCO1)c1c(O)n(Cc2ccccc2)c(=O)[nH]c1=O (stereo not drawn),0% (inactive),107% (inactive),86.3% (inactive),-0.335% (inactive),86.7,86.3,-4.29% (inactive),1.48% (inactive),91% (inactive),,,,,,
Cc1c2ccncc2c(C)c2c1[nH]c1ccccc12,0% (inactive),1.5% (active),,0.18% (inactive),0.98,1.16,1.56% (inactive),3.33% (inactive),,,,,,,
CC(C)[C@@]1(NC(=O)[C@@H]2C=C3c4cccc5[nH]cc(c45)C[C@H]3N(C)C2)O[C@@]2(O)[C@@H]3CCCN3C(=O)[C@H](Cc3ccccc3)N2C1=O,3% (inactive),89% (inactive),90.5% (inactive),-9.99% (inactive),101,90.5,-0.13% (inactive),16.8% (inactive),103% (inactive),,,,,,
COc1ccc(CCn2c(O)c(C=NCCCN(C)C)c(=O)[nH]c2=O)cc1OC,0% (inactive),103% (inactive),98.1% (inactive),3.64% (inactive),94.5,98.1,-4% (inactive),-1.59% (inactive),,,,,,,
Cc1ccccc1-n1c(O)c(C=NCCN2CCOCC2)c(=O)[nH]c1=O,2% (inactive),97.6% (inactive),92.4% (inactive),-3.12% (inactive),95.5,92.4,-5.87% (inactive),-8.41% (inactive),,,,,,,
CCOC(=O)C1=C(N)OC(C)=C(C(=O)OCCOC)C12C(=O)Nc1ccccc12 (stereo not drawn),5% (inactive),92% (inactive),98.2% (inactive),-9.01% (inactive),107,98.2,-4.52% (inactive),1.64% (inactive),85% (inactive),,,,,,
CCOC(=O)c1c(N)n(Cc2ccco2)c2nc3ccccc3nc12,,,,,,,,,,-1.25% (inactive),0.175% (inactive),-6.16% (inactive),83.3% (inactive),74% (inactive),1.18% (inactive)
CN1C[C@H](CNC(=O)OCc2ccccc2)C[C@@H]2c3cccc4c3c(cn4C)C[C@H]21,4% (inactive),2.42% (active),66.3% (inactive),1.09% (inactive),65.2,66.3,,,,,,,,,
CN(C)CCc1nc2ccccc2c(=O)n1-c1ccccc1,0% (inactive),92.1% (inactive),90.6% (inactive),-1.03% (inactive),91.6,90.6,-2.08% (inactive),-4.43% (inactive),107% (inactive),,,,,,
O=C1c2ccccc2C(=O)N1Cc1nc2ccccc2c(=O)n1-c1ccc(Br)cn1,,,,,,,,,,-8.78% (inactive),-3.02% (inactive),0.3% (inactive),98.4% (inactive),99.3% (inactive),1.44% (inactive)
C[C@H]1CCCC(=O)CCCCCc2cc(O)cc(O)c2C(=O)O1,2% (inactive),,87.3% (inactive),-23% (inactive),110,87.3,0.26% (inactive),-1.83% (inactive),107% (inactive),,,,,,
Cc1ccc(Cn2c(C)c3cnn(CC(=O)N4CCC5(CC4)OCCO5)c(=O)c3c2C)cc1,0% (inactive),98% (inactive),,-46.2% (inactive),100,53.8,-0.81% (inactive),-1.09% (inactive),97% (inactive),,,,,,
C[N+]1(C)[C@@H]2CC(OC(=O)[C@H](CO)c3ccccc3)C[C@H]1[C@@H]1O[C@@H]12 (stereo partly drawn),0% (inactive),101% (inactive),106% (inactive),8.56% (inactive),97.7,106,-2.21% (inactive),8.67% (inactive),97% (inactive),,,,,,
CC1(C)CC(=O)C=C(NCCN2CCN(C(=O)Cc3ccc(Cl)cc3)CC2)C1,2% (inactive),109% (inactive),92.4% (inactive),-3.5% (inactive),95.9,92.4,-0.79% (inactive),-2.06% (inactive),,,,,,,
CCCCn1c(O)c(C(C)=NC(Cc2c[nH]c3ccccc23)C(=O)OC)c(=O)[nH]c1=O (stereo not drawn),1% (inactive),84.5% (inactive),96.5% (inactive),2.8% (inactive),93.7,96.5,-4.93% (inactive),-2.1% (inactive),91% (inactive),,,,,,
CC(C)[C@@]1(NC(=O)[C@@H]2C[C@@H]3c4cccc5[nH]cc(c45)C[C@H]3N(C)C2)O[C@@]2(O)[C@@H]3CCCN3C(=O)[C@H](Cc3ccccc3)N2C1=O,4% (inactive),4.38% (active),73.8% (inactive),-3.47% (inactive),77.3,73.8,-1.56% (inactive),-1.67% (inactive),111% (inactive),,,,,,
CN1C(=O)CN=C(c2ccc(Cl)cc2)c2cc(Cl)ccc21,0% (inactive),61.8% (inactive),84.8% (inactive),0.31% (inactive),84.5,84.8,0.39% (inactive),4.17% (inactive),84% (inactive),,,,,,
